Assay results from PubChem BioAssay (NCI).
This is part of a sample that, as a whole, favours compounds with a hit. Of some 83,000 tested, about 20% had one in any assay.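 Percent growth is the endpoint: 0 to 100 indicates growth inhibition (40 means 60% inhibition), 0 means no net growth, and negative values indicate cell death.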 Activity calls are given as the source filed them. Rule for the calls: active = growth percent below 10; inactive = the rest.

Assays:
Assay in all cases: NCI-60 one-dose screen, 48 h (100 = growth as untreated, 0 = no growth, -100 = all killed)
Conditions in all cases: 10 µM unless noted
[1] = system: NCI-H23 lung
[2] = system: NCI-H226 lung
[3] = system: NCI-H322M lung
[4] = system: HOP-62 NSCLC
[5] = system: NCI-H460 lung
[6] = system: HOP-92 NSCLC
[7] = system: NCI-H522 lung
[8] = system: A549/ATCC NSCLC
[9] = system: 786-0 renal
[10] = system: COLO 205 colon
[11] = system: DU-145 prostate
[12] = system: K-562 leukemia
[13] = system: MALME-3M melanoma
[14] = system: MDA-MB-231 breast
[15] = system: RXF 393 renal
[16] = system: SF-268 CNS
[17] = system: SF-295 CNS
[18] = system: SF-539 CNS
[19] = system: UACC-257 melanoma
[20] = system: M14 melanoma

Measured: growth

Cc1ccc2nc(/C(C#N)=C(/CCCO)NC(Cc3ccccc3)C(=O)OCc3ccccc3)[nH]c(=O)c2c1 (stereo not given)
inactive: [1] 43% | [2] 103% | [3] 94.4% | [4] 88.2% | [5] 110% | [6] 108% | [7] 112% | [8] 114% | [9] 93.9% | [10] 87.8% | [11] 98.4% | [12] 119% | [13] 126% | [14] 113% | [15] 127% | [16] 102% | [17] 98.7% | [18] 65.1% | [19] 121% | [20] 98.4%

CCNC(=O)Oc1ccc(/C(=C(/C)Cc2ccc(OC)cc2)c2ccc(OCCN3CCCCC3)cc2)cc1
active: [12] 0.352% | [20] -14.2%
inactive: [1] 87.7% | [2] 86.5% | [3] 89.2% | [4] 91.5% | [5] 35.7% | [6] 44.4% | [7] 72.8% | [8] 62% | [9] 72.6% | [10] 20.9% | [11] 83.5% | [13] 68.1% | [14] 78.4% | [15] 61.6% | [16] 70% | [17] 82.6% | [18] 82.9% | [19] 95.3%

C/C=C(/C)n1cnc2c(Nc3ccccn3)nc(Cl)nc21
inactive: [1] 102% | [2] 102% | [3] 99.3% | [4] 102% | [5] 103% | [6] 99.9% | [7] 87.1% | [8] 104% | [9] 101% | [10] 114% | [11] 109% | [12] 95.6% | [13] 106% | [14] 107% | [15] 105% | [16] 99.2% | [17] 104% | [18] 102% | [19] 97.6% | [20] 101%

C=C1C(=O)O[C@H]2[C@H]1CC/C(COC(=O)CSCSCC(=O)OC/C1=C/CC[C@@]3(C)O[C@H]3[C@H]3OC(=O)C(=C)[C@@H]3CC1)=C\CC[C@@]1(C)O[C@@H]21
inactive: [1] 24.6% | [3] 79.1% | [4] 82.7% | [5] 13.6% | [8] 72.1% | [11] 28.3% | [16] 20.7% | [17] 70.3% | [19] 34.1%
active: [2] -7.99% | [6] -13.3% | [7] -77.8% | [9] -6.8% | [10] -65.5% | [12] 3.55% | [13] -4.65% | [14] -27.9% | [15] -86.7% | [18] 3.58% | [20] 4.26%

O=C(/C=C(O)/C=C/c1cccc2[nH]ccc12)/C=C/c1cccc2[nH]ccc12
inactive: [1] 80.5% | [2] 99.5% | [3] 98.9% | [4] 76.4% | [5] 98.3% | [6] 62.1% | [7] 34% | [8] 87.5% | [9] 86% | [10] 55.8% | [11] 95.6% | [12] 14.5% | [13] 69.4% | [14] 73.8% | [15] 87.4% | [16] 89.5% | [17] 95.5% | [18] 90.4% | [19] 86.4% | [20] 38.9%

CCCCCCCCCCCCCCCCCCOc1ccccc1CC(=O)NCC[N+]1(C)CCCCC1
inactive: [1] 62.5% | [2] 74.2% | [3] 62.7% | [4] 59% | [5] 41.9% | [6] 19.9% | [7] 32.7% | [8] 51.2% | [9] 74.2% | [10] 23.6% | [11] 68.7% | [12] 34.2% | [13] 44.9% | [14] 36.6% | [15] 18.4% | [16] 34% | [17] 90.2% | [18] 84% | [19] 88.3% | [20] 68.3%

CCOC(=O)/C=C1\S/C(=N\Nc2cc(=O)[nH]c3ccccc23)N(c2ccccc2)C1=O
inactive: [1] 97.9% | [2] 95.4% | [3] 101% | [4] 92.1% | [5] 107% | [6] 88.8% | [7] 96.7% | [8] 103% | [9] 101% | [10] 106% | [11] 109% | [12] 98.2% | [13] 101% | [14] 97.8% | [15] 103% | [16] 104% | [17] 103% | [18] 96.9% | [19] 107% | [20] 101%

O=C(NNC(=O)c1nc2cc(F)ccc2n2cccc12)c1cnccn1
inactive: [1] 45.7% | [2] 42.4% | [3] 45.2% | [4] 29.7% | [5] 14.7% | [6] 47.7% | [7] 56.1% | [8] 28.5% | [9] 51.9% | [10] 16.5% | [11] 44.5% | [12] 18.2% | [13] 37.7% | [14] 37.4% | [15] 66.4% | [16] 34.8% | [17] 21.6% | [18] 29.6% | [19] 53.6% | [20] 23.4%

CCCCNc1cc(-c2cn[nH]c2-c2cc(C)cc(OC)c2)nc(-c2cccnc2)n1
inactive: [1] 101% | [2] 87.4% | [3] 86.9% | [4] 95.6% | [5] 99.7% | [6] 68.2% | [7] 81.2% | [8] 94.3% | [9] 68.2% | [10] 99.5% | [11] 93.6% | [12] 80.1% | [13] 100% | [14] 69.8% | [15] 71.9% | [16] 98.4% | [17] 91.5% | [18] 81.7% | [19] 110% | [20] 98.7%

O=S(=O)(Nc1cc(Sc2cccc3cccnc23)c(O)c2ccccc12)c1ccccc1
active: [5] 3.5% | [7] -37.3% | [10] -47.6% | [12] -16.8% | [13] 0.404% | [16] 8.28% | [18] -9.98% | [19] -9.38% | [20] -16.5%
inactive: [1] 28.8% | [2] 46.3% | [3] 28.3% | [4] 47.3% | [6] 33.1% | [8] 15.7% | [9] 36.6% | [11] 15% | [14] 25.1% | [15] 28.7% | [17] 21.7%

COc1ccc2c(c1)c(/C(O)=C1\COC(=O)C1=O)cn2Cc1ccc(F)cc1
inactive: [1] 110% | [2] 90.4% | [3] 101% | [4] 112% | [5] 103% | [6] 72.1% | [7] 73.9% | [8] 101% | [9] 96.1% | [10] 108% | [11] 139% | [12] 86.6% | [13] 106% | [14] 94.1% | [15] 104% | [16] 103% | [17] 93.3% | [18] 102% | [19] 95.8% | [20] 116%

CCOC(=O)c1c(C)c2c(n1Cc1ccccc1)CSCC2=O
active: [1] 4.82% [100 µM] | [2] -5.37% [100 µM] | [4] -25.9% [100 µM] | [5] -21.1% [100 µM] | [6] -19.4% [100 µM] | [9] -11.2% [100 µM] | [10] -53.3% [100 µM] | [13] -16.3% [100 µM] | [14] -2.2% [100 µM] | [17] 3.06% [100 µM] | [18] -23.7% [100 µM] | [20] -16% [100 µM]
inactive: [3] 36.4% [100 µM] | [7] 16.5% [100 µM] | [8] 20.2% [100 µM] | [11] 30.8% [100 µM] | [12] 18.6% [100 µM] | [15] 17.1% [100 µM] | [16] 21.4% [100 µM] | [19] 21.9% [100 µM]

CN(C)c1ccc(-c2nc(-c3ccccc3)c(-c3ccccc3)[nH]2)cc1
inactive: [1] 92.2% | [2] 106% | [3] 85.9% | [4] 100% | [5] 88.9% | [6] 52.2% | [7] 77.4% | [8] 99.5% | [9] 94.6% | [10] 129% | [11] 102% | [12] 65.7% | [13] 107% | [14] 95.3% | [15] 104% | [16] 112% | [17] 88.6% | [18] 102% | [19] 110% | [20] 82.7%

O=C(O)/C=C/C(=O)Nc1cccc(Cn2nnc3cc(Cl)c(Cl)cc32)c1
inactive: [1] 97.3% | [2] 89.8% | [3] 101% | [4] 98.4% | [5] 105% | [6] 97.5% | [7] 96.2% | [8] 102% | [9] 99.7% | [10] 112% | [11] 119% | [12] 91.3% | [13] 97.5% | [14] 106% | [15] 93.2% | [16] 98.5% | [17] 97% | [18] 101% | [19] 97.1% | [20] 102%

Cc1ccc(NC(=O)Cn2c(Br)nc3c2c(=O)n(C)c(=O)n3C)cc1
inactive: [1] 22.7% | [3] 30.6% | [5] 14.6% | [7] 62.6% | [8] 27.1% | [10] 19.5% | [11] 44.1% | [12] 51.6% | [16] 56.1% | [19] 62.2% | [20] 43.1%
active: [2] -13.2% | [4] 6.37% | [6] -2.3% | [9] -67.1% | [13] -36% | [14] -19.2% | [15] -3.2% | [17] 0.92% | [18] 1.55%
